SMILES strings stand for the structures. The whole screen tested about 190,000 compounds, of which about 930 (0.49%) were called active.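 The calls were made as follows: active = z-score of insulin promoter reporter brightness in nuclei below -3 at 5 µM, with at least 500 cells counted; inconclusive = wells with under 500 cells, flagged as toxic or sparse; inactive = the rest.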 Some of the results follow. Results with a measured potency or affinity are listed apart.

For 61 compounds, z-score results are on record in PubChem BioAssay AID1628 (Sanford-Burnham Center for Chemical Genomics, 2009).

The assay is described as follows: insulin promoter down-regulators in MIN6 cells, imaging, high-content screening, mouse beta cells (AID 1628). To be noted: MIN6 insulin promoter GFP reporter, at 5 µM, active compounds read low.
Turning to `CCNc1ccc2noc3c2c1C(=O)c1ccccc1-3`, the z-score was 4.91 (inactive).

Consider `Cc1c(CNC(=O)c2nn3c(c2Cl)NC(c2ccccc2)CC3C(F)(F)F)cnn1C` (stereo unspecified), for which the z-score is -4.22 (active).

Take `O=C1C2C3C=CC(C3)C2C(=O)N1CCc1ccccc1` (stereo unspecified): the z-score was 3.33 (inactive).

As to `CCOC(=O)C(C)c1nn(C)c(=O)c2ccccc12` (stereo unspecified), the z-score was -3.52 (active).

Turning to `COC(=O)c1sc2ccccc2c1-n1cccc1C(=O)C(=O)Nc1ccc(F)cc1`, the z-score is 5.4 (inactive).

Take `O=C(O)c1ccccc1N/N=C/c1c(Sc2nnnn2-c2ccccc2)nc2ccccn2c1=O`: the z-score is 9.93 (inactive).

For the compound `CCN(C(=O)CSc1nc2cc(C(=O)OC)ccc2c(=O)n1Cc1ccco1)c1cccc(C)c1`, the z-score is 4.54 (inactive).

`O=C(Nc1ccc(Cl)cc1)/C(=C/c1ccc([N+](=O)[O-])cc1)c1nc2ccccc2s1`: the z-score is -4.86 (active).

Take `CCC(c1nnnn1CCc1ccccc1)N(Cc1ccco1)Cc1cc2cccc(C)c2[nH]c1=O` (stereo unspecified): the z-score was -3.08 (active).

Consider `COc1ccc(C(=O)Nc2cccnc2)cc1OC`, for which the z-score was 2.67 (inactive).

Take `CCCN1CC=C2C(C#N)=C(N)C(C#N)(C#N)C(c3cc(OC)ccc3OC)C2C1` (stereo unspecified): the z-score is 15.3 (inactive).

For the compound `CCNc1c2c3c(cccc3n(C)c1=O)C(=O)c1ccccc1-2`, the z-score is 15.6 (inactive).

In the case of `Cc1ccc(N2C(=O)C3C(C(=O)c4ccccc4)=NN(c4ccccc4)C3C2=O)cc1` (stereo unspecified), the z-score was 3.17 (inactive).

Regarding `Cc1c(C(=O)N2CCOCC2)[nH]c2c1C(=O)CC(c1ccccc1Cl)C2` (stereo unspecified), the z-score is -3.07 (active).

For the compound `COc1ccc(C2C(=O)c3ccccc3C2=O)cc1OC`, the z-score is 3.02 (inactive).

In the case of `COc1ccc2[nH]cc(CCN3C(=O)CCC3=O)c2c1`, the z-score is -5.12 (active).

`Cn1c(CNc2nc3ccccc3n2C)nc2ccccc21`: the z-score is 1.15 (inactive).

For the compound `COC(=O)c1cc2c(-c3ccccc3)cc3ccccn3c-2c1C(=O)OC`, the z-score is 3.3 (inactive).

With `Nc1nc(-c2ccc(Cl)cc2)c(N=Nc2ccc(S(=O)(=O)N3CCOCC3)cc2)s1`, the z-score was 3.8 (inactive).

Take `Cc1cccc(-n2nnc(C(=O)NCc3ccccc3Cl)c2N)c1`: the z-score was 1.52 (inactive).

Consider `Cc1cc(/C=C2\SC(=S)NC2=O)c(C)n1C1CC1`, for which the z-score was 3.04 (inactive).

As for `CCOC(=O)c1cc(C#N)c(SCC(=O)c2cc(C#N)c(SC)nc2C)nc1C`, the z-score is -4.9 (active).

In the case of `O=C(O)CCC(=O)N1CC=C(c2ccccc2)CC1`, the z-score is -3.14 (active).

Regarding `c1ccc(Cn2nnnc2C(c2ccccc2)N2CCN(c3nc4ccccc4s3)CC2)cc1` (stereo unspecified), the z-score is -3.45 (active).

For `O=C(OCC(=O)c1ccc[nH]1)c1ccccc1`, the z-score was 2.07 (inactive).

For `Cn1c(SCC(=O)NC2CCCCCC2)nnc1-c1cccs1`, the z-score was 2.42 (inactive).

Regarding `O=C(C1CC1)N1CCC(c2nc(-c3ccc(S(=O)(=O)NCC4CCCO4)cc3)no2)CC1` (stereo unspecified), the z-score was -7.53 (active).

For `CCCN1C(=O)S/C(=C/c2ccc(N3CCOCC3)o2)C1=O`, the z-score is 14.8 (inactive).

As for `CCN(CC)c1ccc(C=C(c2nnnn2-c2ccccc2)c2nnnn2-c2ccccc2)cc1`, the z-score was 4.4 (inactive).

Consider `C=CCn1c(=NC(=O)c2cc(-c3cccs3)nc3ccccc23)sc2cc(S(N)(=O)=O)ccc21`, for which the z-score is 8.96 (inactive).

Take `CC1CN(C(=O)CCn2c(=O)oc3ccccc32)CC(C)O1` (stereo unspecified): the z-score was 8.04 (inactive).

`CCCNC(=O)Cn1cnc2sc(C(=O)N3CCN(Cc4ccc5c(c4)OCO5)CC3)c(C)c2c1=O`: the z-score is 3.66 (inactive).

With `COc1cccc(-n2nc(C#N)c(Cl)cc2=O)c1`, the z-score was -3.8 (active).

With `Cc1sc2nc(-c3cccs3)nc(N3CCCN(C)CC3)c2c1C`, the z-score was -3.73 (active).

For the compound `O=C1CN(C(=O)COc2ncnc3ccccc23)c2ccccc2N1`, the z-score was 4.05 (inactive).

As to `CC(CNCC1CCCO1)COc1cccc2ccccc12` (stereo unspecified), the z-score was -4.31 (active).

As for `Cc1ccccc1C(=O)Nc1cccc(NC(=O)Cn2cnc3c(=O)n(C)c(=O)n(C)c32)c1`, the z-score was -5.95 (active).

Turning to `CCN(CC)CC(O)COc1ccc2c(c1)c(C(C)=O)c(C)n2-c1ccccc1` (stereo unspecified), the z-score is -3.02 (active).

On to `Cc1cccc2cc(CN(Cc3cccs3)C(c3nnnn3C3CCCC3)C(C)C)c(=O)[nH]c12` (stereo unspecified), for which the z-score was -4.88 (active).

In the case of `Cc1oc(C)c2c(=O)ccc3c(c12)OC(N)=C(C#N)C3c1ccccc1` (stereo unspecified), the z-score is 6.6 (inactive).

As to `S=c1[nH]nc(-c2ccccc2)n1CC1CCCO1` (stereo unspecified), the z-score is 3.06 (inactive).

For the compound `COc1cccc(/C=N/NC(=O)c2ccc(N(C)S(=O)(=O)c3ccccc3)cc2)c1OC`, the z-score was 3.8 (inactive).

Take `O=C(COC(=O)c1cc(S(=O)(=O)N2CCOCC2)ccc1O)NCC1CCCO1` (stereo unspecified): the z-score was 3.77 (inactive).

For the compound `CCNc1c(N)c(=O)oc2ccccc12`, the z-score is -0.02 (inactive).

For the compound `CN(C)c1nc(N)nc(/C(C#N)=C/C2CC3C=CC2C3)n1` (stereo unspecified), the z-score was 3.05 (inactive).

For the compound `CC(C)CN1C(=O)/C(=C/c2c(N3CCc4ccccc4C3)nc3ccccn3c2=O)SC1=S`, the z-score is 16.9 (inactive).

For `Cc1ccn2c(-c3csc(NCc4ccco4)n3)c(C)nc2c1`, the z-score is -6.24 (active).

For the compound `Cc1ccc(C(=O)SC2=NCCS2)cc1`, the z-score is 1.97 (inactive).

As for `CC1(C)CC(N2CCCC2)=CC(=[N+]2CCCCCC2)C1`, the z-score is -4.54 (active).

As for `CCn1c(COc2ccc(=O)n(-c3ccccc3)n2)nnc1SCc1ccccc1C`, the z-score was -4.23 (active).

Regarding `CCOc1ccc(OCC)c(-c2c(=O)n(OCc3ccc(Cl)cc3)c3ccccc3[n+]2[O-])c1`, the z-score was 3.34 (inactive).

On to `CCN1CCc2c(sc(NC(=O)Nc3ccc(Cl)c(Cl)c3)c2C(N)=O)C1`, for which the z-score is 16 (inactive).

As for `C[n+]1cc(C(=O)N2CCCCC2)ccc1/C=C/c1c[nH]c2ccccc12`, the z-score is 3.95 (inactive).

In the case of `CC1=Nc2ccccc2/C1=C/c1sc(=S)n(-c2cccc(C(=O)O)c2)c1O`, the z-score is 3.2 (inactive).

Consider `CCOC(=O)c1c(NC(=O)CSc2nnnn2C)sc(C)c1-c1ccc(C)cc1`, for which the z-score was -3.09 (active).

Take `COc1ccc(Cc2nc(-c3ccc(NC(=O)c4cccnc4)cc3)no2)cc1`: the z-score was -4.08 (active).

For `Nc1c(C(=O)c2cccs2)sc2nsc(SCCN3CCCCC3)c12`, the z-score is 8.75 (inactive).

Turning to `Cn1ccnc1Sc1nc(Nc2cccc(Cl)c2)nc(N2CCOCC2)n1`, the z-score was -0.82 (inactive).

As for `CCOC(=O)C1=C(N2CCCCC2)c2cc3c(n2C1=O)CCCC3`, the z-score is -3.42 (active).

As to `O=C(/C=C/c1ccc2ccccc2n1)c1cc(Br)ccc1O`, the z-score was 4.36 (inactive).

With `O=C(N/N=C/c1cn(-c2ccccc2)nc1-c1ccccc1)c1ccco1`, the z-score is -4.01 (active).
